About 800 (1.6%) of roughly 50,000 compounds showed an effect of 50% or more. The sample as a whole holds a higher share of strong results than the screen did.

We go through 111 compounds from PubChem BioAssay AID1240 (Sanford-Burnham Center for Chemical Genomics, 2008).

For the assay, the target named is Bcl-2-like protein 10 (Homo sapiens) (UniProt Q9HD36). Briefly: TR3 peptide-Bcl-B binding displacers, biochemical primary FP assay, phenotype converters (AID 1240).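 Further: 0% = Bcl-B with tracer peptide and DMSO and 100% = tracer peptide lacking Bcl-B.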 Particulars: GST-Bcl-B / FITC-TR3 peptide fluorescence polarization; stronger effect = higher value; compound at 3.75 mg/L. (In general: In fluorescence polarisation assays a small probe gives low polarisation when free and higher when bound to something large.)
Sequence of Bcl-2-like protein 10 (Homo sapiens) (Q9HD36 whole entry, looked up): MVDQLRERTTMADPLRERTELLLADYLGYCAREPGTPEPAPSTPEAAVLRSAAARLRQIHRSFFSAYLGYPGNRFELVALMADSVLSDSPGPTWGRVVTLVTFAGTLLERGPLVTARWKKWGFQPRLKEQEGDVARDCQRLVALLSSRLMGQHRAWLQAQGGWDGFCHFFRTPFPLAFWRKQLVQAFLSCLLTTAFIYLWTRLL
Turning to `COc1ccc(Cl)cc1N=CC1=C(O)CC(C)(C)CC1=O`, the displacement was 3.1%.
With `CCOc1ccc(C(=O)Nc2ccc(-c3nc4ccc(C)cc4s3)cc2)cc1` the figure was 13.3%; with `O=C(O)C(Cc1ccccc1)N1C(=O)/C(=C/c2ccc(Br)cc2)SC1=S` (stereo unspecified), 11.6%; with `CCOc1ccccc1/C=C1/SC(NC(C)=O)=NC1=O`, 12.9%.
In the case of `O=C(Nc1ccccc1Cl)c1cncc(Br)c1`, the displacement was 118%.
Regarding `O=C(CN(c1cccc([N+](=O)[O-])c1)S(=O)(=O)c1ccccc1)NCC1CCCO1` (stereo unspecified), the displacement turned out to be -4.4%.
On to `COC(=O)c1ccc(C(=O)OC)c(NC(=O)CC(c2ccccc2)c2ccccc2)c1`, for which the displacement amounted to 63.5%.
Then `CN1C(=O)/C(=C\c2ccc(OCCOc3ccc([N+](=O)[O-])cc3)cc2)SC1=S`, with -0.4%; and `S=C1NCCOCCOCCOCCNC(=S)N2CCOCCOCCN1CCOCC2`, with 14.7%; and `O=C(Nc1ccccc1)c1ccccc1N=Cc1ccc(C=Nc2ccccc2C(=O)Nc2ccccc2)cc1`, with 121%.
`COc1ccc(-c2cc(CC(=O)c3ccccc3)cc(-c3ccc(OC)cc3)n2)cc1`: the displacement is 7.7%.
Regarding `COc1ccc(C(=O)O/N=C(\N)c2ccccc2)cc1`, the displacement was found to be -9.3%.
As to `CN1C(=O)NC(=O)/C(=C/c2cccn2-c2cccc([N+](=O)[O-])c2)C1=O`, the displacement was determined as 115%.
`COc1cc2c(NCc3ccco3)cc(O)c(CC(=O)Nc3ccc(Cl)cc3)c2cc1OC`: the displacement came to 13%.
Regarding `O=c1c(-c2ccccc2)[n+]([O-])c2ccccc2n1O`, the displacement turned out to be 21.7%.
With `O=C1c2cccc3cccc(c23)C(=O)N1/N=C/c1ccco1`, the displacement was 25.1%.
Consider `COc1ccc(C(=O)/C=C\Nc2ccc(Cl)cn2)cc1`, for which the displacement amounted to -23.9%.
As to `CCn1nnnc1-c1ccc(OC)c(S(=O)(=O)Nc2ccc(Cl)cc2)c1`, the displacement was 9.3%.
Then `Cc1occc1C(=O)Nc1ccc(C(=O)O)cc1`, with -1.9%; and `Cc1cc(Nc2ccc3c(c2)OCO3)n2c(nc3ccccc32)c1C#N`, with 135%; and `O=C(Nc1ccc(NC(=O)c2ccc([N+](=O)[O-])cc2Cl)cc1Cl)c1ccco1`, with -2%.
In the case of `CC(=O)OC(c1c(F)c(F)c(F)c(F)c1F)c1c(F)c(F)c(F)c(F)c1F`, the displacement is 3%.
In the case of `CC(=O)Nc1ccc(NC2=C(Cl)C(=O)c3ccccc3C2=O)cc1`, the displacement is 7.1%.
Then `CC1=C(C(=O)Nc2ccc(C)cc2)C(c2ccc([N+](=O)[O-])cc2)NC(=O)N1` (stereo unspecified), with -3.6%; and `Oc1ccc(Br)cc1CN1CCN(Cc2c[nH]c3ccccc23)CC1`, with -2.7%; and `Cc1c(NC(=O)/C=C/c2cccc([N+](=O)[O-])c2)cccc1-c1nc2ncccc2o1`, with 74.8%.
For `CCC1=NN(C(=O)c2ccncc2)C(O)(c2ccc(Br)cc2)C1` (stereo unspecified), the displacement worked out at 10.2%.
Regarding `COc1ccc(Br)cc1C1C(C(=O)OCCOC(C)C)=C(C)NC2=C1C(=O)CCC2` (stereo unspecified), the displacement was -2.6%.
As for `COC(=O)c1c(C)oc2ccc(OC(=O)c3ccc(OC)c(OC)c3)cc12`, the displacement is 10.8%.
As to `Cc1n[nH]c(C)c1Sc1ccccc1N=Cc1cc(Cl)ccc1O`, the displacement turned out to be 0%.
`Oc1ccccc1/C=N/Nc1nc2ccccc2s1`: the displacement was 0.6%.
As to `COc1ccc2nc(NS(=O)(=O)c3ccc(Cl)cc3)c(Nc3ccc4[nH]c(=O)[nH]c4c3)nc2c1`, the displacement is -2.9%.
With `COC(=O)C(C)N(C(=O)c1ccc(C(=O)c2ccccc2)cc1)c1c(C)cccc1C` (stereo unspecified) the figure was 10.7%.
Consider `COc1ccc(N2C(=O)Cn3c2nc2c3c(=O)n(C)c(=O)n2C)cc1`, for which the displacement was determined as 61.6%.
Regarding `CCCNc1nc(OCC(F)(F)F)nc(OCC(F)(F)F)n1`, the displacement amounted to 12.4%.
As for `COc1ccc(C/C(N)=N/OC(=O)c2ccccc2Cl)cc1`, the displacement came to -0.1%.
In the case of `Cc1ccc(C(=O)Nn2c(O)c(C3=c4ccccc4=NC3=O)sc2=S)cc1`, the displacement is -18.6%.
For the compound `COCCNCCOc1c(C)cc(Cl)cc1C`, the displacement is 7.2%.
Take `CC1=C(C(=O)Nc2ccc(Cl)cc2)C(c2ccc([N+](=O)[O-])cc2)NC(=S)N1` (stereo unspecified): the displacement is 4.6%.
Turning to `CC(c1ccccc1)N1C(=O)C(=Cc2c(NCC3CCCO3)nc3ccccn3c2=O)SC1=S` (stereo unspecified), the displacement was -14.7%.
As to `Cc1cc(C=C2C(=O)c3ccccc3C2=O)c(C)n1-c1cccc(Cl)c1`, the displacement was 180%.
On to `CN(C)c1ccc(NS(=O)(=O)c2ccc(N3C(=O)CCC3=O)cc2)cc1`, for which the displacement stood at 19.2%.
In the case of `CCCOc1ccc(C=C2C(=O)N(C)C(=O)N(C)C2=O)cc1OC`, the displacement was 1.3%.
On to `CCCOc1ccc(N2C(=O)C3C4C=CC(C4=C(C)C)C3C2=O)cc1` (stereo unspecified), for which the displacement amounted to 9.9%.
Consider `COc1ccccc1C=C1C(=O)c2ccccc2C1=O`, for which the displacement is 11.5%.
Then `Clc1ccc(-c2ccc(/C=C\c3nc4ccccc4o3)o2)cc1`, with 95.3%; and `N#Cc1ccccc1N=C1CCCN1Cc1ccccc1`, with 17.4%; and `Cc1ccsc1/C=C(\C#N)c1nc(-c2cc3cc(Br)ccc3oc2=O)cs1`, with -10.8%.
Turning to `CC(=O)Nc1ccc(/C=C(/C#N)C(=O)N/N=C/c2ccc(NC(C)=O)cc2)cc1`, the displacement worked out at 110%.
Turning to `CC(=O)NC1=NC(=O)/C(=C\c2ccc(C(C)C)cc2)S1`, the displacement is -10.2%.
Take `COc1cccc(C(=O)Nc2ccc(-c3nc4ccccc4o3)c(O)c2)c1`: the displacement is -23.2%.
Regarding `CCOC(=O)c1c(NC(=O)c2cccc(Cl)c2)sc(C(=O)Nc2cccc(C(F)(F)F)c2)c1C`, the displacement is -3.3%.
Regarding `Cc1ccc(/C=C/C(=O)Nc2cccc([N+](=O)[O-])c2)o1`, the displacement was 10.1%.
With `COc1cc(/C=c2/sc3nc4ccccc4n3c2=O)ccc1OCc1nn[nH]n1` the figure was 5.2%; with `CCOC(=O)c1ccc(-c2ccc(/C=C3/C(=O)NC(=O)N(c4ccc(OC)cc4)C3=O)o2)cc1`, 86.2%.
On to `Cc1cc(N2C(=O)NC(=O)/C(=C\C=C\c3ccco3)C2=O)ccc1Br`, for which the displacement was -3.7%.
For the compound `O=C1/C(=C/c2c3ccccc3nc3ccccc23)Sc2ccccc21`, the displacement is -0.5%.
On to `CCC1=NN2C(=N)/C(=C/c3ccc(-c4cccc(C(=O)O)c4)o3)C(=O)N=C2S1`, for which the displacement amounted to 1.4%.
Turning to `COc1cc(/C=C2/SC(NC(C)=O)=NC2=O)cc(OC)c1OC`, the displacement is 31.2%.
Take `COC(=O)c1ccc(NC(=O)c2ccoc2C)cc1`: the displacement was -2.7%.
As for `O=C(ON=C1c2ccccc2-c2ccccc21)c1ccc(Cl)cc1Cl`, the displacement was found to be 13.1%.
Then `CN(C)c1ccc(C2/C(=C(\O)c3ccc(F)cc3)C(=O)C(=O)N2CCCCCC(=O)O)cc1` (stereo unspecified), with 9.1%; and `CCOC(=O)C1=C(O)/C(=C/c2ccc(Cl)cc2)SC1=Nc1ccc([N+](=O)[O-])cc1`, with -7.6%.
In the case of `CCn1c2ccccc2c2cc(NC(=O)Cc3ccc(OC)c(OC)c3)ccc21`, the displacement was -5.2%.
For the compound `CS(=O)(=O)N(Cc1ccc(Cl)cc1)c1ccc(C(=O)NCc2ccco2)cc1`, the displacement amounted to -14.6%.
On to `O=c1[nH]c(-c2ccc(-c3ccc(F)cc3)o2)nc2sc3c(c12)CCCC3`, for which the displacement was -13.3%.
As to `COC(=O)C1=C(C)N(Cc2ccccc2)C(=O)/C1=C\c1cccc([N+](=O)[O-])c1`, the displacement is 2.4%.
Regarding `CCN(CC)CCCCOc1ccc(Cl)c(C)c1`, the displacement turned out to be -10.7%.
With `COc1ccc(C(=O)CSc2nc3c(c(-c4ccc(C)o4)c2C#N)CCCC3)cc1` the figure was 7.6%.
For `COc1cc(NS(=O)(=O)c2ccc(C)cc2)cc(OC)c1O`, the displacement is 13.5%.
Then `c1ccc(-c2cc(-c3cc(-c4ccccc4)on3)no2)cc1`, with 2.6%; and `COc1ccc(C(=O)Nc2cccc(S(N)(=O)=O)c2)cc1`, with -5.8%.
With `O=C1c2cccc3cccc(c23)C(=O)N1Nc1ccc([N+](=O)[O-])cc1` the figure was 3.8%; with `NC(=O)Cn1cc(/C=C2\C(=O)NC(=O)N(Cc3ccccc3)C2=O)c2ccccc21`, 17%; with `O=c1/c(=C/c2ccccn2)sc2nc3ccccc3n12`, 102%.
Then `CCOC(=O)c1c(NC(=O)c2ccc(OC(C)C)c(OCC)c2)sc2ccccc12`, with 80%; and `COCCCNC(=O)c1ccc(C(=O)NCCCOC)cc1`, with -6.5%.
On to `O=c1[nH]cc(N=Cc2ccccc2)c(=O)[nH]1`, for which the displacement was -2.8%.
Turning to `CCOC(=O)CONC(=NCc1ccccc1)c1nonc1N`, the displacement is 3.6%.
On to `Cc1cccc(-n2c(C)cc(C=C3C(=O)NC(=S)NC3=O)c2C)c1`, for which the displacement is 72.3%.
With `O=C1NC(=Nc2ccc(F)cc2)S/C1=C\c1ccco1`, the displacement stood at 32.8%.
For `Cc1ccc(-c2nc(-c3cc4cc([N+](=O)[O-])c(O)cc4oc3=O)cs2)cc1`, the displacement is -4.8%.
Then `COc1cc(C(=O)Nc2cccc(-c3cc4ccccc4oc3=O)c2)cc(OC)c1OC`, with 3.9%; and `Nc1c(C(=O)c2ccc(Br)cc2)sc2nc(C(F)(F)F)c(C(=O)c3cccs3)cc12`, with 51.1%; and `CNc1ccc2[nH]nc3c2c1C(=O)c1ccccc1-3`, with 173%.
In the case of `CN1CCO/C1=C(C#N)\C=C1/C(=O)N(c2c(Cl)cccc2Cl)c2ccccc21`, the displacement was found to be 67.6%.
As to `Cc1cccc(-n2c(CCN3C(=O)c4ccccc4C3=O)nc3ccccc3c2=O)n1`, the displacement came to -0.9%.
As for `Cc1cc(C(=O)NC2CCSC2=O)ccc1[N+](=O)[O-]` (stereo unspecified), the displacement was -2.7%.
Consider `C=CCN1C(=O)/C(=C/c2cc(C)n(-c3ccc(C(=O)OC)cc3)c2C)SC1=S`, for which the displacement is 109%.
For `Cc1ccc(NC(=O)c2cc3cc([N+](=O)[O-])ccc3oc2=O)cc1`, the displacement is 13.5%.
With `COc1cccc(C2C(C(=O)Nc3ccccc3)=C(C)N=c3s/c(=C/c4ccccc4OC)c(=O)n32)c1` (stereo unspecified), the displacement was 12.1%.
`CCOC(=O)C1=C(C)N=c2s/c(=C\c3ccc(N(C)C)cc3)c(=O)n2C1c1ccc(OC)c(OC)c1` (stereo unspecified): the displacement is -38.5%.
For the compound `Cc1ccc(-c2ccccc2)n1-c1ccccc1C(=O)O`, the displacement was determined as 86.8%.
For `CCN(CC)c1ccc(/C=C2/C(=O)NN(c3ccc(C)cc3)C2=O)c(O)c1`, the displacement turned out to be 23.1%.
As to `Cc1ccc(OCC(=O)NCc2ccco2)c(C)c1`, the displacement was -2.9%.
Consider `COc1cc(OC)cc(C(=O)Nc2cccc(-c3nc4cc(C)cc(C)c4o3)c2C)c1`, for which the displacement worked out at 58.7%.
Turning to `O=C(NC1CCS(=O)(=O)C1)/C(=C\c1ccc(Br)cc1)NC(=O)c1ccccc1` (stereo unspecified), the displacement came out at 1.9%.
Regarding `NC(=O)c1c(NC(=O)c2ccco2)sc2c1CCC2`, the displacement is 4.5%.
With `C#CCOC(=O)/C(=C/c1ccc(F)cc1)NC(C)=O`, the displacement was determined as -8.4%.
`Nc1ccc(C(=O)Nc2cccc(O)c2)cc1`: the displacement stood at 11.4%.
Then `Cc1ccc(-c2noc(COc3ccc4ccccc4c3)n2)cc1`, with 11%; and `CCOc1ccc(/C=C2\SC(=S)N(CCC(=O)Nc3cccnc3)C2=O)cc1`, with 77%; and `CCn1cc(C(=O)NN)c(=O)c2cc(Br)ccc21`, with 20.2%.
Take `C=CCOc1ccc(Cl)cc1/C=C1/C(=N)N2N=C(CCC)SC2=NC1=O`: the displacement is -25.3%.
Regarding `CC(=O)N(c1ccccc1)c1nnc(C)s1`, the displacement was -0.3%.
On to `C#CCn1cc(/C=C2\C(=O)NC(=O)N(c3ccc(C)cc3)C2=O)c2ccccc21`, for which the displacement is 66.4%.
With `CCc1ccc(/C=C2/C(=O)NC(=O)N2C(C)=O)cc1` the figure was 13.8%.
Turning to `COc1cc(/C=C2\SC(=S)N(NC(=O)c3ccccc3Br)C2=O)ccc1O`, the displacement was -21.3%.
Consider `CCOc1cc(/C=N/NC(=O)c2ccncc2)ccc1OC(=O)c1ccc([N+](=O)[O-])cc1`, for which the displacement is 6.9%.
Take `O=C(CSc1nnc(-c2ccco2)n1-c1ccccc1)CSc1nnc(-c2ccco2)n1-c1ccccc1`: the displacement was found to be 15.9%.
For `CC(C(=O)O)N1C(=O)/C(=C/c2ccc3c(c2)OCO3)SC1=S` (stereo unspecified), the displacement is 9.1%.
